{"source": "PubChem BioAssay AID1159580", "about": "(chemical genetic matrix, 2015)", "assay": "chemical genetic growth profiling, strain panel (AID 1159580);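 further: tested at 20 µM; growth read once vehicle control cultures reached saturation at 30 °C; 1 = growth at the plate median or of vehicle wells; lower values mean less growth of the strain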", "conditions": "S. cerevisiae deletion strains, growth OD", "note": "Screen size: about 5,500 compounds; about 2,000 (36%) were called active. Another 18% or so got no clear call; they are omitted. Some of the results follow. Values without a mark were called inactive. No stated cut-off is given here; in the data, active means normalized growth mostly below about 0.91 (no sharp cut-off); inconclusive means no clear call, values can overlap the other calls; inactive means mostly above about 0.92."}
{"smiles": "CCOC(=O)C(C)(N)Cc1ccc(O)c(O)c1", "note": "(stereo not given)", "values": [{"measurement": "normalized growth", "setting": "locus YAL021C, strain ccr4, hits give low values", "result": 0.967}, {"measurement": "normalized growth", "setting": "locus YAL026C, strain drs2, hits give low values", "result": 0.958}, {"measurement": "normalized growth", "setting": "locus YAL030W, strain snc1, hits give low values", "result": 0.965}, {"measurement": "normalized growth", "setting": "locus YBL061C, strain skt5, hits give low values", "result": 0.965}, {"measurement": "normalized growth", "setting": "locus YBR009C, strain hhf1, hits give low values", "result": 0.984}, {"measurement": "normalized growth", "setting": "locus YBR023C, strain chs3, hits give low values", "result": 0.981}, {"measurement": "normalized growth", "setting": "locus YBR171W, strain sec66, hits give low values", "result": 0.967}, {"measurement": "normalized growth", "setting": "locus YBR231C, strain swc5, hits give low values", "result": 0.992}, {"measurement": "normalized growth", "setting": "locus YBR279W, strain paf1, hits give low values", "result": 0.993}, {"measurement": "normalized growth", "setting": "locus YCL011C, strain gbp2, hits give low values", "result": 0.983}, {"measurement": "normalized growth", "setting": "locus YCL016C, strain dcc1, hits give low values", "result": 0.971}, {"measurement": "normalized growth", "setting": "locus YCL061C, strain MRC1, hits give low values", "result": 0.965}, {"measurement": "normalized growth", "setting": "locus YCL069W, strain vba3, hits give low values", "result": 0.989}, {"measurement": "normalized growth", "setting": "locus YCR088W, strain abp1, hits give low values", "result": 0.995}, {"measurement": "normalized growth", "setting": "locus YDL005C, strain med2, hits give low values", "result": 0.986}, {"measurement": "normalized growth", "setting": "locus YDL040C, strain nat1, hits give low values", "result": 0.993}, {"measurement": "normalized growth", "setting": "locus YDR001C, strain nth1, hits give low values", "result": 0.982}, {"measurement": "normalized growth", "setting": "locus YDR069C, strain doa4, hits give low values", "result": 0.944}, {"measurement": "normalized growth", "setting": "locus YDR137W, strain rgp1, hits give low values", "result": 0.956}, {"measurement": "normalized growth", "setting": "locus YDR159W, strain sac3, hits give low values", "result": 0.953}, {"measurement": "normalized growth", "setting": "locus YDR195W, strain ref2", "result": 0.985}, {"measurement": "normalized growth", "setting": "locus YDR297W, strain sur2, hits give low values", "result": 0.974}, {"measurement": "normalized growth", "setting": "locus YDR334W, strain swr1, hits give low values", "result": 0.921}, {"measurement": "normalized growth", "setting": "locus YDR335W, strain msn5, hits give low values", "result": 0.971}, {"measurement": "normalized growth", "setting": "locus YDR392W, strain spt3, hits give low values", "result": 0.964}, {"measurement": "normalized growth", "setting": "locus YEL003W, strain gim4, hits give low values", "result": 0.98}, {"measurement": "normalized growth", "setting": "locus YEL037C, strain rad23, hits give low values", "result": 0.983}, {"measurement": "normalized growth", "setting": "locus YEL061C, strain CIN8 (second series), hits give low values", "result": 0.988}, {"measurement": "normalized growth", "setting": "locus YER015W, strain faa2, hits give low values", "result": 0.952}, {"measurement": "normalized growth", "setting": "locus YER016W, strain bim1, hits give low values", "result": 0.992}, {"measurement": "normalized growth", "setting": "locus YER111C, strain swi4, hits give low values", "result": 0.968}, {"measurement": "normalized growth", "setting": "locus YER155C, strain BEM2 (second series), hits give low values", "result": 0.977}, {"measurement": "normalized growth", "setting": "locus YFR010W, strain ubp6, hits give low values", "result": 0.976}, {"measurement": "normalized growth", "setting": "locus YGL167C, strain pmr1, hits give low values", "result": 0.946}, {"measurement": "normalized growth", "setting": "locus YGL173C, strain kem1, hits give low values", "result": 0.945}, {"measurement": "normalized growth", "setting": "locus YGL227W, strain vid30, hits give low values", "result": 0.983}, {"measurement": "normalized growth", "setting": "locus YGL240W, strain doc1, hits give low values", "result": 0.958}, {"measurement": "normalized growth", "setting": "locus YGL253W, strain hxk2, hits give low values", "result": 0.978}, {"measurement": "normalized growth", "setting": "locus YHR013C, strain ard1, hits give low values", "result": 0.951}, {"measurement": "normalized growth", "setting": "locus YHR027C, strain rpn1, hits give low values", "result": 0.947}, {"measurement": "normalized growth", "setting": "locus YHR030C, strain SLT2, hits give low values", "result": 1.08}, {"measurement": "normalized growth", "setting": "locus YHR079C, strain IRE1, hits give low values", "result": 1.08}, {"measurement": "normalized growth", "setting": "locus YHR142W, strain chs7, hits give low values", "result": 0.989}, {"measurement": "normalized growth", "setting": "locus YJL092W, strain hpr5, hits give low values", "result": 0.978}, {"measurement": "normalized growth", "setting": "locus YJL095W, strain BCK1 (second series), hits give low values", "result": 0.973}, {"measurement": "normalized growth", "setting": "locus YJL095W, strain BCK1, hits give low values", "result": 1.02}, {"measurement": "normalized growth", "setting": "locus YJL115W, strain asf1, hits give low values", "result": 0.95}, {"measurement": "normalized growth", "setting": "locus YJL129C, strain trk1, hits give low values", "result": 0.994}, {"measurement": "normalized growth", "setting": "locus YJL154C, strain vps35, hits give low values", "result": 0.986}, {"measurement": "normalized growth", "setting": "locus YJL164C, strain tpk1, hits give low values", "result": 0.963}, {"measurement": "normalized growth", "setting": "locus YJL166W, strain qcr8, hits give low values", "result": 0.985}, {"measurement": "normalized growth", "setting": "locus YJL187C, strain SWE1, hits give low values", "result": 0.977}, {"measurement": "normalized growth", "setting": "locus YJR066W, strain TOR1, hits give low values", "result": 1}, {"measurement": "normalized growth", "setting": "locus YKL160W, strain elf1, hits give low values", "result": 0.987}, {"measurement": "normalized growth", "setting": "locus YKR026C, strain gcn3, hits give low values", "result": 0.971}, {"measurement": "normalized growth", "setting": "locus YKR091W, strain srl3, hits give low values", "result": 0.998}, {"measurement": "normalized growth", "setting": "locus YLL001W, strain dnm1, hits give low values", "result": 0.974}, {"measurement": "normalized growth", "setting": "locus YLL026W, hits give low values", "result": 0.971}, {"measurement": "normalized growth", "setting": "locus YLL041C, strain sdh2, hits give low values", "result": 0.962}, {"measurement": "normalized growth", "setting": "locus YLR027C, strain aat2, hits give low values", "result": 0.962}, {"measurement": "normalized growth", "setting": "locus YLR113W, strain HOG1, hits give low values", "result": 1}, {"measurement": "normalized growth", "setting": "locus YLR221C, strain rsa3, hits give low values", "result": 0.976}, {"measurement": "normalized growth", "setting": "locus YLR258W, strain gsy2, hits give low values", "result": 0.986}, {"measurement": "normalized growth", "setting": "locus YLR262C, strain YPT6 (second series), hits give low values", "result": 0.881}, {"measurement": "normalized growth", "setting": "locus YLR320W, strain mms22, hits give low values", "result": 0.988}, {"measurement": "normalized growth", "setting": "locus YLR342W, strain FKS1, hits give low values", "result": 0.977}, {"measurement": "normalized growth", "setting": "locus YLR357W, strain rsc2, hits give low values", "result": 0.969}, {"measurement": "normalized growth", "setting": "locus YLR370C, strain arc18, hits give low values", "result": 0.981}, {"measurement": "normalized growth", "setting": "locus YLR384C, strain iki3, hits give low values", "result": 0.958}, {"measurement": "normalized growth", "setting": "locus YML120C, strain ndi1, hits give low values", "result": 0.974}, {"measurement": "normalized growth", "setting": "locus YMR058W, strain fet3, hits give low values", "result": 0.946}, {"measurement": "normalized growth", "setting": "locus YMR125W, strain sto1, hits give low values", "result": 0.998}, {"measurement": "normalized growth", "setting": "locus YMR129W, hits give low values", "result": 0.997}, {"measurement": "normalized growth", "setting": "locus YMR205C, strain PFK2, hits give low values", "result": 0.971}, {"measurement": "normalized growth", "setting": "locus YMR231W, strain pep5, hits give low values", "result": 0.972}, {"measurement": "normalized growth", "setting": "locus YNL071W, strain lat1, hits give low values", "result": 1}, {"measurement": "normalized growth", "setting": "locus YNL183C, strain NPR1, hits give low values", "result": 0.987}, {"measurement": "normalized growth", "setting": "locus YNL209W, strain ssb2, hits give low values", "result": 0.961}, {"measurement": "normalized growth", "setting": "locus YNL248C, strain rpa49, hits give low values", "result": 0.984}, {"measurement": "normalized growth", "setting": "locus YNL322C, strain KRE1 (second series), hits give low values", "result": 0.979}, {"measurement": "normalized growth", "setting": "locus YNR049C, strain mso1, hits give low values", "result": 0.972}, {"measurement": "normalized growth", "setting": "locus YOR001W, strain rrp6, hits give low values", "result": 0.977}, {"measurement": "normalized growth", "setting": "locus YOR070C, strain gyp1, hits give low values", "result": 0.978}, {"measurement": "normalized growth", "setting": "locus YOR080W, strain dia2, hits give low values", "result": 0.982}, {"measurement": "normalized growth", "setting": "locus YOR083W, strain WHI5, hits give low values", "result": 0.983}, {"measurement": "normalized growth", "setting": "locus YOR106W, strain vam3, hits give low values", "result": "0.859 (active)"}, {"measurement": "normalized growth", "setting": "locus YOR231W, strain MKK1, hits give low values", "result": 1.06}, {"measurement": "normalized growth", "setting": "locus YOR265W, strain rbl2, hits give low values", "result": 0.969}, {"measurement": "normalized growth", "setting": "locus YOR270C, strain vph1, hits give low values", "result": 0.951}, {"measurement": "normalized growth", "setting": "locus YOR290C, strain snf2, hits give low values", "result": 0.946}, {"measurement": "normalized growth", "setting": "locus YPL051W, strain arl3, hits give low values", "result": 0.964}, {"measurement": "normalized growth", "setting": "locus YPL078C, strain atp4, hits give low values", "result": 0.984}, {"measurement": "normalized growth", "setting": "locus YPL106C, strain sse1, hits give low values", "result": 0.886}, {"measurement": "normalized growth", "setting": "locus YPL240C, strain hsp82, hits give low values", "result": 0.975}, {"measurement": "normalized growth", "setting": "locus YPL256C, strain CLN2, hits give low values", "result": 1.06}]}
